Test results taken from PubChem BioAssay (Tox21).
Records with an inconclusive call do not appear. Where a call stands in place of a potency, no number is given. The source made the active and inactive calls. Unless noted, calls come from the whole dose curve; as a rule, active = well fitted curve in the direction sought with a large enough effect in the repeat runs; inconclusive = weak or mixed curves; inactive = no such curve, though single readings can be large; an effect the other way counts as inactive or inconclusive.

Key:
[1] = qHTS assay to identify small molecule agonists of the RXR signaling pathway - cell viability counter screen (AID 1159529); note: nearly all actives have a fitted effect of over 50% in size; note: potency is the fitted concentration of half-maximal effect
In short: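 Steps: seed RXR-alpha-UAS-bla HEK 293T cells in assay medium containing 2% charcoal-stripped FBS; incubate 5 hr; add compounds in DMSO; incubate 16 hr at 37 C; after the bla read, add CellTiter-Glo and read luminescence at 30 min.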

[2] = qHTS assay to identify small molecule antagonists of the retinoid acid receptor (RAR) signaling pathway - cell viability counter screen (AID 1159551); note: nearly all actives have a fitted effect of over 35% in size
In short: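 ATP-based viability, C3RL4 cells, 6 h at 37 C with 1 uM final retinol co-added after compound; luminescence read 30 min post CellTiter-Glo, RT.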

[3] = qHTS assay to identify small molecule antagonists of the retinoic acid receptor (RAR) signaling pathway (AID 1159552; note: nearly all actives have a fitted effect of over 50% in size; note: potency is the fitted concentration of half-maximal effect)
In short: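 Retinol at 1 uM final stimulated RARE-luciferase expression in C3RL4 cells exposed to test compounds for 6 hr at 37 C. Reduced luminescence, read 30 min after detection reagent, indicated pathway antagonism.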

[4] = qHTS assay to identify small molecule agonists of the retinoic acid receptor (RAR) signaling pathway (AID 1159553); note: potency is the fitted concentration of half-maximal effect
In short: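 Quantitative high-throughput format: the Tox21 10K library was tested on C3RL4 RARE-luciferase cells for 6 hr at 37 C and 5% CO2, with luminescence measured after a 30 min room-temperature reagent step.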

[5] = qHTS assay to identify small molecule antagonists of the estrogen related receptor (ERR) signaling pathway (AID 1224819; note: nearly all actives have a fitted effect of over 50% in size; note: potency is the fitted concentration of half-maximal effect)
In short: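 ERR reporter cell line (NTP) plated at 2,000 cells/well, settled 6 h at 37C/5% CO2, then exposed to LOPAC compounds for 18 h at 37C. One-Glo luciferase luminescence read after 30 min at room temperature.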

[6] = qHTS assay to identify small molecule agonists of the estrogen related receptor (ERR) signaling pathway (AID 1224820)
In short: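 After 6 h plating (2,000 cells/well) and 18 h compound treatment at 37 C, ERR cells were lysed with One-Glo and luminescence read after 30 min at room temperature.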

[7] = test system: estrogen-related receptor alpha (ERRalpha) with PGC-1alpha coactivator, human; assay: qHTS assay to identify small molecule antagonists of the estrogen related receptor signaling pathway with the pleiotropic PPARgamma coactivator (PGC) (AID 1224821; calls by dose curve; note: nearly all actives have a fitted effect of over 50% in size; note: potency is the fitted concentration of half-maximal effect)
In short: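 Luminescence from One-Glo luciferase reagent (30 min, room temperature) measured after 18 h compound treatment at 37 °C. Cells carry the PGC/ERR reporter and were seeded 6 h prior to dosing.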

[8] = qHTS assay to identify small molecule agonists of the estrogen related receptor signaling pathway with the pleiotropic PPARgamma coactivator (PGC) (AID 1224823)
In short: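 Luminescence from One-Glo reagent (30 min, room temperature) was read after 18 h compound treatment at 37 C of PGC/ERR cells plated 6 h beforehand; compounds delivered in DMSO by pin tool.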

[9] = qHTS assay to identify small molecule antagonists of the estrogen related receptor signaling pathway with the pleiotropic PPARgamma coactivator (PGC) cell viability counter screen (AID 1224822;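 note: series mostly up to about 46 µM; viability read after 17.5 h compound exposure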)
In short: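 Cytotoxicity in the PGC/ERR cell line is assessed with CellTiter-Fluor, read as fluorescence intensity 30 min after reagent addition, following 17.5 h compound treatment at 37 C.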

CCCCCCCCCCCC[N+](C)(C)CC(=O)[O-]
Potency [1]: 24.5 µM (active) | Potency [2]: inactive | Potency [3]: inactive | Potency [4]: inactive

CC(=O)N(c1onc(C)c1C)S(=O)(=O)c1ccc(N)cc1
Potency [1]: inactive | Potency [2]: inactive | Potency [3]: inactive | Potency [4]: inactive

CCC(C)=O
Potency [1]: inactive | Potency [2]: inactive | Potency [4]: inactive

O=C(OCCOCCO)c1ccccc1Nc1cccc(C(F)(F)F)c1
Potency [1]: inactive | Potency [2]: inactive | Potency [3]: inactive | Potency [4]: inactive

CCCCCCCCCCCC[N+](C)(C)CCCS(=O)(=O)[O-]
Potency [1]: inactive | Potency [2]: inactive | Potency [3]: inactive | Potency [4]: inactive

CCOC(=N)CC(=O)OCC
Potency [1]: inactive | Potency [2]: inactive | Potency [3]: inactive | Potency [4]: inactive

CCOC(=O)[C@@H](C)Oc1ccc(Oc2nc3ccc(Cl)cc3o2)cc1
Potency [1]: inactive | Potency [3]: inactive

CCOC(=O)c1ccccc1OC
Potency [1]: inactive | Potency [2]: inactive | Potency [3]: inactive | Potency [4]: inactive

N#C/C(=C1\SCC(c2ccccc2Cl)S1)n1ccnc1 (stereo not drawn)
Potency [1]: inactive | Potency [3]: inactive | Potency [4]: inactive

Cc1cc(S(=O)(=O)O)ccc1N=Nc1c(O)ccc2ccccc12
Potency [1]: inactive | Potency [3]: inactive | Potency [4]: inactive

CCCCCCCCCCOS(=O)(=O)O
Potency [1]: inactive | Potency [2]: inactive | Potency [3]: inactive | Potency [4]: inactive

COc1ccc(C(=O)c2cccc(O)c2)c(OC)c1
Potency [1]: inactive | Potency [2]: inactive | Potency [3]: inactive | Potency [4]: inactive

CC(=O)Oc1ccc2c(c1)CC[C@@H]1[C@@H]2CC[C@]2(C)[C@@H](O)CC[C@@H]12
Potency [1]: inactive | Potency [2]: inactive | Potency [4]: inactive

O=C(Nc1ccc([N+](=O)[O-])cc1)Nc1ccc([N+](=O)[O-])cc1
Potency [1]: 0.952 µM (active) | Potency [2]: inactive | Potency [3]: inactive | Potency [4]: inactive

NC(=O)N(O)[C@@H]1C=C[C@H](Oc2cccc(Oc3ccc(F)cc3)c2)C1
Potency [1]: inactive | Potency [2]: inactive | Potency [3]: inactive | Potency [4]: 61.1 µM (active)

Fc1c(F)c(F)c(Br)c(F)c1F
Potency [1]: inactive | Potency [2]: inactive | Potency [4]: inactive

CCCCC(CC)C(=O)OCCOCCOCCOCCOC(=O)C(CC)CCCC (stereo not drawn)
Potency [1]: inactive | Potency [2]: inactive | Potency [3]: inactive | Potency [4]: inactive

ON(Cc1ccccc1)Cc1ccccc1
Potency [1]: inactive | Potency [2]: inactive | Potency [3]: inactive | Potency [4]: inactive

CC(COc1ccc(C(C)(C)C)cc1)OS(=O)OCCCl (stereo not drawn)
Potency [1]: inactive | Potency [3]: 3.88 µM (active) | Potency [4]: inactive

O=C(O)c1c(O)c(-c2ccccc2)nc2ccccc12
Potency [1]: inactive | Potency [3]: inactive

COCCOC
Potency [1]: inactive | Potency [3]: 6.54 µM (active) | Potency [4]: inactive

Cc1nccn1-c1ccc(Sc2cccc(C3(C(N)=O)CCOCC3)c2)cc1
Potency [1]: inactive | Potency [3]: 9.69 µM (active)

CC(C)CCCCCOC(=O)CCCCC(=O)OCCCCCC(C)C
Potency [1]: inactive | Potency [2]: inactive | Potency [3]: inactive | Potency [4]: inactive

N#C/C(=C1/SC[C@@H](c2ccc(Cl)cc2Cl)S1)n1ccnc1
Potency [1]: inactive | Potency [2]: inactive | Potency [4]: inactive

COc1ccc(CCC(=O)c2c(O)cc(O[C@@H]3O[C@H](CO)[C@@H](O)[C@H](O)[C@H]3O[C@@H]3O[C@@H](C)[C@H](O)[C@@H](O)[C@H]3O)cc2O)cc1O
Potency [1]: inactive | Potency [3]: inactive | Potency [4]: inactive

Cc1oc(C)c(C(=O)Nc2ccccc2)c1C
Potency [1]: inactive | Potency [3]: inactive | Potency [4]: inactive

CCC(Cc1ccccc1)(C(=O)c1ccc(N2CCOCC2)cc1)N(C)C (stereo not drawn)
Potency [1]: inactive | Potency [2]: inactive | Potency [4]: inactive

COCCOC(=O)C1=C(C)NC(C)=C(C(=O)OC/C=C/c2ccccc2)C1c1cccc([N+](=O)[O-])c1 (stereo not drawn)
Potency [1]: inactive | Potency [2]: inactive | Potency [4]: inactive | Potency [5]: 11.9 µM (active) | outcome [6]: inactive | Potency [7]: 17.4 µM (active) | Potency [8]: inactive

Brc1cc(-c2ccc(Br)c(Br)c2Br)cc(Br)c1Br
Potency [1]: 10.8 µM (active) | Potency [2]: inactive | Potency [4]: inactive

CC(=O)OCC(=O)[C@H]1CC[C@H]2[C@@H]3CCC4=CC(=O)CC[C@]4(C)[C@H]3CC[C@]12C
Potency [1]: inactive | Potency [2]: inactive | Potency [4]: inactive

NC(=O)Nc1ccc(Cl)c(Cl)c1
Potency [1]: inactive | Potency [2]: inactive | Potency [3]: inactive | Potency [4]: inactive

O=C(CCCCCCCCC#CI)Oc1ccccc1
Potency [1]: inactive | Potency [2]: inactive | Potency [4]: inactive

CCCOc1ccc(S(=O)(=O)N2CCN(CC)CC2)cc1-c1nc2c(CC)n(Cc3ccccn3)nc2c(=O)[nH]1
Potency [1]: inactive | Potency [2]: inactive | Potency [3]: inactive | Potency [4]: inactive

Nc1ccc(Cl)cc1[N+](=O)[O-]
Potency [1]: inactive | Potency [2]: inactive | Potency [4]: inactive

Cc1occc1C(=O)Nc1ccc(C(=O)N2CCC(F)(F)/C(=C\C(=O)N3CCC(N4CCCCC4)CC3)c3ccccc32)cc1
Potency [2]: inactive | Potency [3]: inactive | Potency [4]: inactive

CCCc1c(OCCCOc2ccc(OCC(=O)O)cc2)ccc(C(C)=O)c1O
Potency [5]: inactive | outcome [6]: inactive | Potency [7]: inactive | outcome [9]: inactive | Potency [8]: inactive

COC(=O)CC(=O)C(C)(C)C
Potency [2]: inactive

c1cc[c]([Bi]([c]2ccccc2)[c]2ccccc2)cc1
Potency [2]: inactive

CC[C@H](NC(=O)c1cc(F)ccc1NS(=O)(=O)c1cccc2cccnc12)c1ccccc1
Potency [2]: inactive | Potency [3]: inactive | Potency [4]: inactive

CCCCCC=CCC=CCCCCCCCC(=O)OCC
Potency [2]: inactive

CC(C)(C)CC(C)(C)c1ccc(OCCO)cc1
Potency [2]: inactive | Potency [3]: inactive | Potency [4]: inactive

CCOC(=O)c1ccccc1C
Potency [2]: inactive | Potency [3]: inactive | Potency [4]: inactive
